Bioassay records from PubChem.
14-3-3 Bad PPI – disrupts binding of bovine 14-3-3 zeta to phospho-Bad peptide; P63103; TR-FRET 14-3-3zeta/Dy647-pBad peptide displacement, 1 h; inhibition, % at 21.7 µM; actives 0.71% (n = 220,000); AID 781;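 active = inhibition above about 70%, limit read from the data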
Target sequence (P63103 whole entry, looked up): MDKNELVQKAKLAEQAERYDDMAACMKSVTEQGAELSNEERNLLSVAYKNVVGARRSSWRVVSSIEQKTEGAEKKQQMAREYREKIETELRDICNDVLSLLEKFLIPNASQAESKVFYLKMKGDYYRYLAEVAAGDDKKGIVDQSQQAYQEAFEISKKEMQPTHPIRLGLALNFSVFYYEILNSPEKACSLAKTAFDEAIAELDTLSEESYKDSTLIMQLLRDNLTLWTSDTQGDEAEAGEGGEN
Bim-Mcl-1 – human Bim-Mcl-1 interaction inhibition; Bead-based flow cytometry, Bim peptide-Mcl-1 binding; actives 0.1% (n = 190,000); inhibition, % at 10 µM; AID 1009; in the data active = inhibition above about 40%
Target sequence (Q07820 whole entry, looked up): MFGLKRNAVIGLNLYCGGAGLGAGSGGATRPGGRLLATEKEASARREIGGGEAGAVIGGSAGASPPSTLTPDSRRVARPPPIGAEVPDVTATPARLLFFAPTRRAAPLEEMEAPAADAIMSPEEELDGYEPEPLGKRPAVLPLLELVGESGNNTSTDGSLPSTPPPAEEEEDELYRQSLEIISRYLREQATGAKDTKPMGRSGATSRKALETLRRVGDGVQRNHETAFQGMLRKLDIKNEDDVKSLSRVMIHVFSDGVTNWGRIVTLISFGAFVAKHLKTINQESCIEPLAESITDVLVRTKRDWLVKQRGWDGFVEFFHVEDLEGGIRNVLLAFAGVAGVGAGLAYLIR
eIF4E 4G PPI – eIF4E/eIF4G interaction inhibition in translation initiation. TR-FRET eIF4E-eIF4GI(517-606) binding, 2 h. actives 0.37% (n = 220,000). AID 782. inhibition, % at 21.7 µM;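 active = inhibition above about 30%, limit read from the data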
Hck-Nef inh – human Hck-Nef kinase inhibition | P08631 | Recombinant Hck-YEEI plus Nef, Z-Lyte FRET kinase assay | inhibition, % at 20 µM | actives 0.68% (n = 220,000) | AID 463187;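 active = Hck-Nef kinase inhibition above about 50%, limit read from the data; inactive = inhibition below that limit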
Mcl1-Noxa inh – disrupts binding of human Mcl-1 to Noxa peptide; TR-FRET Mcl-1/Noxa peptide binding, 2 h; inhibition, % at 21.7 µM; actives 1.5% (n = 220,000); AID 1022;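 active = compounds that cut the protein-peptide binding signal by more than 50% relative to plate controls in a single-dose test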;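 note: His-tagged Mcl-1 with rhodamine Noxa BH3 peptide and terbium anti-His antibody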
Mcl1-Bid inh – disrupts binding of human Mcl-1 to Bid peptide | TR-FRET Mcl-1/Bid-Dy647 peptide binding, 1536-well | inhibition, % at 21.7 µM | actives 0.97% (n = 220,000) | AID 1021;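 active = compounds that cut the binding signal by more than half at the single screening dose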;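 note: His-tagged Mcl-1 with europium anti-His antibody binding Bid BH3 peptide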
Of the large screens only hits and unclear results are named; the others gave an inactive call; [ ] = remark or other dose. This is a sample that favours compounds with a hit; in the whole collection about 3.5% have one here.

N#Cc1c(NCCCO)nc(-c2ccco2)c2c1CCCC2	Hck-Nef inh 140
CC1SC(=Nc2ccccc2)N(S(=O)(=O)c2ccccc2)C1=O (stereo unspecified)	none
O=C(CSc1nc(-c2ccccc2)nc2ccccc12)Nc1cccc(C(=O)O)c1	none
Cc1cc(=O)oc2cc(OC(=O)CCN3C(=O)c4ccccc4C3=O)ccc12	none
O=S1(=O)c2ccccc2N=NN1Cc1ccc(Cl)cc1	Mcl1-Noxa inh 53
CC(=O)/C(C#N)=C1\NC(=O)C(Cc2ccccc2Cl)S1 (stereo unspecified)	14-3-3 Bad PPI 74
O=C(COC(=O)c1ccccc1Oc1ccccc1)NCc1ccco1	Mcl1-Noxa inh 52
CC1CC(C)CN(C2CCN(Cc3cccnc3)CC2)C1 (stereo unspecified)	14-3-3 Bad PPI 79
Cc1ccc(S(=O)(=O)N2CCC(C(=O)C3C(=O)CC(C)(C)CC3=O)CC2)cc1	none
NC(=O)N=Nc1c(O)[nH]c2ccc([N+](=O)[O-])cc12	none (no result: Bim-Mcl-1)
COc1ccc(C2C(C(=O)Nc3ccc(F)cc3)=C(C)Nc3nc(CCCO)nn32)cc1 (stereo unspecified)	none
O=C1C(Nc2ccc(O)cc2)=C/C(=N/S(=O)(=O)c2cccs2)c2ccccc21	none
C=CCn1c(SCc2ccc(C#N)cc2)nnc1-c1ccccc1	none
Cc1cc(=O)oc2cc3c(cc12)OCCN3	Hck-Nef inh 107
Cc1nc2ccccc2n1C(=O)c1ccccc1[N+](=O)[O-]	Mcl1-Bid inh 52.3
O=c1oc2ccccc2c(Nc2cc3ccccc3cc2O)c1[N+](=O)[O-]	Mcl1-Noxa inh 53
O=C(Cn1cnc2cc([N+](=O)[O-])ccc2c1=O)Nc1ccc(N2CCOCC2)cc1	none (no result: Bim-Mcl-1)
C=CCOC(=O)/C(=C/c1ccco1)NC(=O)/C=C/c1ccccc1	Mcl1-Bid inh 88.8 (no result: Bim-Mcl-1)
CC(/C=N/NC(=O)CSc1nnc(SCc2ccccc2)s1)=C\c1ccco1	Mcl1-Noxa inh 51.5
O=C(CSc1ncnc2ccccc12)Nc1ccc2c(c1)OCCO2	none
N/C(Cn1cncn1)=N\NC(=O)C(=O)Nc1cccc(C(F)(F)F)c1	none
C=CCSc1nc(-c2ccc(OC)cc2)c(C#N)c(=O)n1CC=C	eIF4E 4G PPI 88.7
Cc1c(NC(=O)CN2CC(C)OC(C)C2)c(=O)n(-c2ccccc2)n1C (stereo unspecified)	14-3-3 Bad PPI 86
N#CC(C(=O)Nc1ccc(Cl)cc1)=C1Nc2ccccc2N1	Mcl1-Noxa inh 50.6
CCOc1cc(C=O)cc(Br)c1OCC(N)=O	none
Cc1ccc(NC(=O)c2cc(N3C(=O)C=CC3=O)ccc2N2CCOCC2)cc1	Mcl1-Noxa inh 55
Cc1ccc(C(=O)Cn2nnc(-c3cccs3)n2)cc1	none (no result: Bim-Mcl-1)
NC(=O)c1cc(-c2ccccc2)sc1NC(=O)CN1CCCCC1	none
Cc1cc(=O)oc2c(CN(C)Cc3ccccc3)c(O)ccc12	Hck-Nef inh 57.7
CC(C)(C)NC(=O)C1CCN(S(=O)(=O)c2cccc(C(F)(F)F)c2)CC1	none
Cc1ccc(NC(=O)c2cc(N3C(=O)C=CC3=O)ccc2Cl)cc1C	Mcl1-Noxa inh 77
Cc1ccc(C(=O)N/C(=C/c2ccco2)C(=O)OCN2C(=O)c3ccccc3C2=O)cc1	none
CC(=O)c1ccc(NC(=O)C(C)n2c3ccccc3c3nc(=O)cc(C)n32)cc1 (stereo unspecified)	Mcl1-Bid inh 97 (no result: Bim-Mcl-1)
Cc1ccc(NC(=O)C2CCCN2C(=O)NC2CCCCC2)cc1 (stereo unspecified)	none
O=C(O)CCCNc1cc(N2CCC3(CC2)OCCO3)c2noc3c2c1C(=O)c1ccccc1-3	Mcl1-Noxa inh 89
CN(Cc1ccccc1)C(=O)C1CCN(Cc2ccc(F)cc2)CC1	Mcl1-Bid inh 55.1
COc1ccccc1NC(=O)c1ccc(COc2ccc3c(c2)CCC3)cc1	none
COc1ccc(-c2nc(C#N)c(NCCCN(C)C)o2)cc1OC	none
C/C(=N/NC(=O)CNC(=O)c1cccc(F)c1)c1ccc2c(c1)CCCC2	none
O=C1/C(=C\c2cccnc2)Sc2ccccc21	none
Cc1ccc(-c2c(C(=O)Nc3ccccc3C)c(C)[nH]c(=S)c2C#N)o1	Hck-Nef inh 55.7
O=C(COc1ccccc1)Nc1ccc2c(c1)Cc1cc(NC(=O)COc3ccccc3)ccc1-2	Bim-Mcl-1 113
CN(C)CCCOc1cccc(Oc2ccccc2)c1	Mcl1-Bid inh 52.5
COc1ccc(C(=O)N2CCN(Cc3ccccc3C)CC2)cc1OC	Mcl1-Bid inh 75
c1ccc(CN2CCOCCOCCOCCOCC2)cc1	none (no result: Bim-Mcl-1)
C=C(C)C(=O)Nc1cccc(C2=NOC3(C2)C[C@@H](C(N)=O)N(C(=O)c2ccc(OC)cc2)C3)c1 (stereo partly specified)	Mcl1-Noxa inh 69 (no result: Bim-Mcl-1)
Cc1ccc(C(=O)Nc2ccccc2NC(=O)c2ccc(C)o2)o1	none
CCN(CC)c1ccc(NC(=O)COc2ccc(N(C)S(=O)(=O)c3cccs3)cc2)cc1	Mcl1-Noxa inh 65
COc1ccc(/C=N/OC/C(O)=C(\C#N)c2nc3ccccc3[nH]2)cc1OC	none
CC1(C)C2CCC(C2)C1(C)NC(=O)CN1CCOCC1 (stereo unspecified)	14-3-3 Bad PPI 74.4
CCOc1ccc(S(=O)(=O)N(CC(=O)N/N=C/c2ccc(-c3ccc([N+](=O)[O-])cc3)o2)c2ccccc2)cc1	Mcl1-Noxa inh 65
Oc1ccccc1Nc1nc(NCc2ccccc2)c2ccccc2n1	Mcl1-Noxa inh 59
CCCc1cc(=O)[nH]c(SCC(=O)c2c(C)[nH]c3ccccc23)n1	Mcl1-Bid inh 76.2 (no result: Bim-Mcl-1)
Cc1cccc(Oc2ncnc3onc(C)c23)c1C	14-3-3 Bad PPI 85[fluorescence artefact?]
CCOC(=O)c1ccccc1Nc1cc(C)nc2nc(C)nn12	Mcl1-Noxa inh 58
CN(CC(=O)NCc1ccncc1)S(=O)(=O)c1ccc2ccccc2c1	none
Cc1cc(=O)oc2cc(NS(=O)(=O)c3ccc(F)cc3)ccc12	Hck-Nef inh 106 (not shown: Bim-Mcl-1)
Cc1cc(O)cc2c(=O)c3ccccc3sc12	Mcl1-Noxa inh 59.0
CCN(CC)c1ccc(NC2=C(Cl)C(=O)c3ccccc3C2=O)cc1	Mcl1-Noxa inh 89.1
O=S(=O)(c1ccc(Cl)cc1)c1ccccn1	none
COc1ccc(NC(=S)NC(=O)/C=C/c2ccco2)cc1	none
O=C(C1CCCN(Cc2ccccc2)C1)N1CCc2ccccc2C1 (stereo unspecified)	14-3-3 Bad PPI 78.0
CC(=O)NNC(=O)c1sc(=S)n2c1[nH]c(=O)c1sccc12	Mcl1-Noxa inh 67.7
Cc1cc(/C(N)=N/OC(=O)c2cccc(Cl)c2)no1	none (no result: Bim-Mcl-1)
CN=c1scc(C)n1/N=C/c1ccc(O)c(O)c1O	Mcl1-Noxa inh 91
CCCCc1ccc(NC(=S)N2CCCC(C)C2)cc1 (stereo unspecified)	none
CC(C)(C)OC(=O)CNC(=O)c1[nH]cnc1C(=O)Nc1ccc(Cl)cc1	none (no result: Bim-Mcl-1)
